According to ChEMBL document CHEMBL3433997, “St. Jude Leishmania screening dataset” (2016):

Assays:
Format in all cases: functional
[1] = molecular target: Solute carrier family 2, facilitated glucose transporter member 1 (Homo sapiens) (UniProt P11166); assay: ST_JUDE_LEISH: Cytotoxicity at 2uM final concentration against transgenic Leishmania Mexicana promastigotes LmGLUT1 that are glucose transport deficient and complemented with the human glucose transporter GLUT1. Activity is measured by DNA content using SYBR green in vitro
[2] = molecular target: Hexose transporter 1 (Plasmodium falciparum) (UniProt O97467); assay: ST_JUDE_LEISH: Cytotoxicity at 2uM final concentration against transgenic Leishmania Mexicana promastigotes LmPfHT that are glucose transport deficient and complemented with the Plasmodium falciparum hexose transporter. Activity is measured by DNA content using SYBR green in vitro
[3] = molecular target: Glucose transporter (Leishmania mexicana) (UniProt O61059); assay: ST_JUDE_LEISH: Cytotoxicity at 2uM final concentration against transgenic Leishmania Mexicana promastigotes LmGT2 that are glucose transport deficient and complemented with the L. Mexicana glucose transporter 2. Activity is measured by DNA content using SYBR green in vitro

Chain of Solute carrier family 2, facilitated glucose transporter member 1 (Homo sapiens) (P11166 whole entry): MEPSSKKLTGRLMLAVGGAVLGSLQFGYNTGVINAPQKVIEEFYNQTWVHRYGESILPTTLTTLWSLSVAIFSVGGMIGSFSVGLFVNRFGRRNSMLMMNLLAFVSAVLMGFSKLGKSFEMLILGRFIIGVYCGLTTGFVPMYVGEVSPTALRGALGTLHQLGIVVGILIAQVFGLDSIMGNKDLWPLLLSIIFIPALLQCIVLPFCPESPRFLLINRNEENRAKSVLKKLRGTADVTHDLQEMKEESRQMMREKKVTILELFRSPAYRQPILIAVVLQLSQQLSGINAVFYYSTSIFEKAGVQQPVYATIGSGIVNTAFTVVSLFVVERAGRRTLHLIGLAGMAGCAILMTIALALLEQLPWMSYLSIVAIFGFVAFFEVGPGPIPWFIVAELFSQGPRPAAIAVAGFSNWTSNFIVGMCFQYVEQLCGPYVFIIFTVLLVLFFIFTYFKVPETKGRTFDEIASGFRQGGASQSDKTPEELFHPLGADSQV

SMILES | inhibition [1] | inhibition [2] | inhibition [3]
COc1cc(C(=O)NC2CCN(Cc3ccccc3)CC2)ccc1-c1nc2c(Cl)cc(C(F)(F)F)cc2[nH]1 | 5.51% | 3.32% | 3.49%
Cc1ccccc1C1CCN(C2CCC(NC(=O)c3ccc(-c4ccccc4)s3)CC2)CC1 (stereo not given) | 1.32% | 0.48% | 0.02%
Cc1cc(N[C@@H](Cc2ccccc2)C(=O)Nc2ccccc2)nc(NCCc2ccccn2)n1 | 4.62% | 4.95% | 3.53%
CNCCNCc1ccc(-c2ccc(-c3nc4cc(F)ccc4[nH]3)cc2)cc1 | 0.55% | 0.64% | 0.13%
CCOc1cc(Cc2cnc(N)nc2N)cc(OCC)c1OCCCCC(=O)OC | 4.55% | 0.23% | 0.19%
CN(c1ccc(NC(=O)c2cccc(F)c2)cc1)C1CCCN(Cc2cccc(O)c2)C1 (stereo not given) | -0.85% | -2.67% | -0.73%
O=C(C=Cc1ccc(Cl)c(Cl)c1)NCCCCCN1CCCC(CCCNS(=O)(=O)c2cccc3cccnc23)C1 (stereo not given) | 5.85% | 5.36% | -0.71%
O=C(/C=C/c1ccc(Cl)cc1Cl)NCCCCCN1CCC(c2c[nH]c3ccccc23)CC1 | -2.21% | 0.6% | 1.57%
Nc1nc(N)c2cc(S(=O)(=O)c3ccc4ccccc4c3)ccc2n1 | 10.7% | 18.4% | 8.89%
Cc1cc([N+](=O)[O-])ccc1N1CCN(CCCCNC(=O)c2ccc(NC(=O)c3ccc(Cl)cc3)cc2)CC1 | 4.75% | 4.19% | 4.35%
COc1cc(Cc2cnc(N)nc2N)cc(OCCCCCC(=O)O)c1OC | 6.91% | 5.78% | 5.12%
CCOc1ccccc1C(=O)N1CCc2cc3nccc(N4CCN5CCC[C@H]5C4)c3cc21 | -0.64% | -0.67% | -0.44%
COc1cc2nc(N3CCC(CNC(=O)/C=C/c4cccc(C)c4)CC3)nc(N)c2cc1OC | 7.71% | 0.18% | -0.03%
Cc1ccc2c(=O)cc(CCc3cccc(F)c3F)n(CC(=O)N(Cc3ccc(-c4ccc(C(F)(F)F)cc4)cc3)C3CCN(C)CC3)c2n1 | 2% | 0.92% | 1.01%
Cc1nnsc1C(=O)Nc1cccc(-c2cccc(-c3nc4ccccc4[nH]3)c2)c1 | -1.84% | 0.03% | -2.07%
CC(=O)Nc1ncc(C(=O)Nc2cccc(-c3ccc(-c4nc5cc(F)ccc5[nH]4)cc3)c2)s1 | 4.02% | 1.84% | 2.62%
CNCCNCc1ccc(-c2ccc(-c3nc4cc(C(F)(F)F)ccc4[nH]3)cc2)cc1 | -0.49% | 3.17% | 2.46%
CN1CCN(c2cc3c(cc2Br)CCN3C(=O)Nc2ccc(-c3cnc4ccccc4c3)cc2)CC1 | 107% | 100% | 109%
CC1CN(Cc2cccc(F)c2)CCN1c1ccc(NC(=O)c2ccc(F)cc2)cc1 (stereo not given) | 2.15% | 1.55% | 8.54%
Cc1[nH]cc(Br)c(=O)c1-c1ccc(Oc2ccc(OC(F)(F)F)cc2)cc1 | 3.93% | 4.74% | 4.41%
COc1ccccc1C1CCN(C2CCC(NC(=O)/C=C/c3ccc(C(F)(F)F)cc3F)CC2)CC1 (stereo not given) | 0.47% | 1.54% | -0.44%
Cc1ccc2c(N/N=C/c3cccc([N+](=O)[O-])c3)cc(C)nc2c1 | 8.19% | 4.7% | 3.94%
CCCNC(=O)c1ccnc(-c2ccc(CNC3Cc4ccccc4C3)cc2)c1 | 1.45% | 1.35% | -0.22%
COCCN1CCC(NCC(C)(C)c2nc(-c3ccc(Cl)c(O)c3)c(-c3ccncc3)[nH]2)CC1 | 4.86% | 8.59% | 6.49%
COc1cccc2cc(C(=O)N[C@@H](CC(C)C)C(=O)Nc3cc(F)ccc3Br)oc12 | 1.51% | 0.34% | 0.22%

SMILES | inhibition [1] | inhibition [2] | inhibition [3]
COc1cc2nc(N3CCC(CNC(=O)c4ccc(-c5ccc(-c6noc(C)n6)cc5C)cc4)CC3)nc(N)c2cc1OC | 8.2% | 7.8% | 5.29%
O=C(c1ccc(-c2ccc(-c3nc4ccccc4[nH]3)s2)cc1)N1CCCCC1CN1CCC(O)C1 (stereo not given) | 3.07% | 2.95% | 4.01%
CCOc1ccccc1CNc1nccc(NCc2ccccc2OC)n1 | 2.53% | 4.16% | 2.05%
O=C(Cn1c(CCc2cccc(F)c2F)cc(=O)c2ccccc21)N(Cc1ccc(-c2ccc(C(F)(F)F)cc2)cc1)C1CCN(CCO)CC1 | 4.1% | 3.74% | 4.47%
Nc1ccn([C@@H]2O[C@H](COC(c3ccccc3)(c3ccccc3)c3ccccc3)[C@@H](O)[C@@H]2O)c(=O)n1 | 3.1% | 4.86% | 4.4%
Cc1cc2nc(-c3cc(Br)ccc3O)c(-c3cc(Br)ccc3O)nc2cc1C | -1.26% | -1.38% | -1.13%
O=C(/C=C/c1ccccc1O)NCCCCCN1CCC(c2c[nH]c3ccccc23)CC1 | 3.82% | 2.03% | 1.37%
CN1CCC(OC(=O)c2cc3cc(-c4ccccc4)ccc3n2S(=O)(=O)c2ccccc2)CC1 | 1.64% | 0.71% | 3.61%
NC(=S)Cc1ccc2c(c1)OCO2 | -0.08% | -0.33% | -0.59%
CCOC(=O)c1ccc(NC(=O)N[C@@H](Cc2ccc(O)cc2)C(=O)NC2CCN(Cc3ccc4c(c3)OCO4)CC2)cc1 | 0.57% | 2.47% | 0.58%
O=C(NCCc1ccc(Cl)c(Cl)c1)C1CCCN(C(=O)c2ccc(O)c(-c3ccc(Cl)c(Cl)c3)c2)C1 (stereo not given) | 1.33% | 2.53% | 4.3%
Cc1cccc2nc(-c3ccc(-c4cccc(NC(=O)C(C)CN(C)C)c4)cc3)[nH]c12 (stereo not given) | 8.52% | 7.83% | 3.93%
CN1CCN(CCCCCCNc2c3ccccc3nc3ccccc23)CC1 | 27.1% | 19.4% | 10.9%
O=c1cc(NCCCNC2CCOc3c(Cl)cc(Cl)cc32)[nH]c2ccccc12 (stereo not given) | 1.09% | 2.42% | 1.28%
CO/C(=C\C=C\c1cc2cc(Cl)c(Cl)cc2[nH]1)C(=O)NCCCN1CCN(c2cccc(CCCO)c2)CC1 | 6% | 5.32% | 5.89%
CC(=O)Nc1nc(C(=O)Nc2cccc(-c3cccc(-c4nc5ccccc5[nH]4)c3)c2)cs1 | 12% | 15.6% | 6.57%
Cc1ccc(Cn2ncc(NC3CCNCC3)c(Cl)c2=O)cc1NC(=O)Nc1ccc(-c2ccccc2)cc1 | 5.14% | 9.28% | 5.29%
CCOC(=O)c1ccc(OCCCCCCOc2ccc(Br)cc2)cc1 | 1.32% | 4.52% | -0.5%
CC(C)(NCc1ccc(OC(F)(F)F)cc1)c1nc(-c2ccc(Cl)c(O)c2)c(-c2ccncc2)[nH]1 | -0.58% | -0.36% | 1.94%
Cc1cc(NCc2ccc(F)cc2)nc2cc(O)ccc12 | 2.81% | 3.64% | 1.59%
CN(C)CC(=O)N(Cc1ccc(Cl)c(Cl)c1)Cc1csc(-c2ccc(CNCc3ccccc3)cc2)n1 | 3.28% | 0.77% | 0.35%
Cc1ccc(C2CCN(CCCCNC(=O)c3ccc(-c4ccc(C(F)(F)F)cc4)cc3)CC2)c(O)c1 | -0.37% | -0.08% | -0.78%
OCCCCCCNc1ccnc2[nH]c3ccc(I)cc3c12 | 8.64% | 6.33% | 3.14%
CS(=O)(=O)c1ccc(-c2cc(C(F)(F)F)nc(N[C@@H]3CCCC[C@H]3OCc3ccccc3)n2)cc1 | 1.33% | 1.84% | 1.66%
Nc1c(Cl)cc(C(O)CNCCCCCOCCc2ccc3occc3c2)cc1Cl (stereo not given) | 3.53% | 3.64% | 1.96%
